Drawing on PubChem BioAssay, this text covers composite z-score and z-score for 5 compounds.

A short description of test [1]: small molecules captured by biotinylated probe aFSTL3 – biochemical, small-molecule microarray, fluorescence 635/667, stem cell growth factor project, primary screen (AID 1064).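 Also: measures binding of the biotinylated anti-FSTL3 antibody to printed compounds.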 Conditions: higher = more signal.
Test [2] can be described thus: binders from COS7 lysate, DM2A8 probe, primary screen, torsin A project, cell lysate, small-molecule microarray, fluorescence 635/667 (AID 1065). As to conditions: higher = more signal, COS7 lysate expressing mutant human TOR1A.
Test [3] can be described thus: small molecules captured by biotinylated probe aFGF2 – biochemical, small-molecule microarray, fluorescence 635/667, stem cell growth factor project, primary screen (AID 1067).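 Also: measures binding of biotinylated aFGF2 protein to printed compounds on slides; z-score merges feature fluorescence and signal-to-noise across triplicate slides.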 Conditions: higher = more signal.
Test [4] in a line: small molecules captured by biotinylated probe aFGF10 – biochemical, small-molecule microarray, fluorescence 635/667, stem cell growth factor project, primary screen (AID 1071).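 Also: score merges 667 nm spot intensity and signal to noise from triplicate slides.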 As to conditions: higher = more signal.
Test [5] has as its target Neurogenic locus notch homolog protein 2 (Homo sapiens) (UniProt Q04721). Put plainly: small molecules binding Notch2 protein – biochemical, small-molecule microarray, 635 nm fluorescence, stem cell growth factors, primary screen (AID 1073). Conditions: higher = more signal.
For test [6], the target named is Pro-neuregulin-1, membrane-bound isoform (Homo sapiens) (UniProt Q02297). Put plainly: small molecules binding neuregulin-1 protein – biochemical, small-molecule microarray, fluorescence 635/667, psychiatric disease protein project, primary screen (AID 1075).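 Also: score combines 667 nm spot fluorescence with signal to noise.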 As to conditions: NRG1 binding, 635 nm fluorescence, higher = more signal.
Chain of Pro-neuregulin-1, membrane-bound isoform (Homo sapiens) (Q02297 whole entry, looked up, the tested form may be a part, canonical isoform): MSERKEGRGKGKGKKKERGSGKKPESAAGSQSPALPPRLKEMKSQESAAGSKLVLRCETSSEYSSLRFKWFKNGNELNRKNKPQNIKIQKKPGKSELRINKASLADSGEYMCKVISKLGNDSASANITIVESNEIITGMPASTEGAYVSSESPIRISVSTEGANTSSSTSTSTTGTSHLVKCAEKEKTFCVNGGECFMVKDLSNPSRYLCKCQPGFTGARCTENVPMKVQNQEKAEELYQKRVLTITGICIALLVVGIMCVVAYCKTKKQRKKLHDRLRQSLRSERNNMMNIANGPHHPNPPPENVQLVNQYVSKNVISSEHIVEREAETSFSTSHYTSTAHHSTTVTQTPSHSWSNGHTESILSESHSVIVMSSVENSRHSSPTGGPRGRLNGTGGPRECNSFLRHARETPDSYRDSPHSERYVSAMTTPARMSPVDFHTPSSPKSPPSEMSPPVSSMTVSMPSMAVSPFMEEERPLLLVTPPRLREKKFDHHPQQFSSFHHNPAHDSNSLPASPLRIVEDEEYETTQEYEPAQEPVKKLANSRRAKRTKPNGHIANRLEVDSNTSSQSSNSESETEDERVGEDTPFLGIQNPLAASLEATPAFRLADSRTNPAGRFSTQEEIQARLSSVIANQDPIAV
Test [7] has as its system Neuregulin-1 EGF-like domain. Put plainly: small molecules binding NRG1 EGF domain – biochemical, small-molecule microarray, 635 nm fluorescence, primary screen (AID 1081).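 Also: binding of the protein to compounds printed on small-molecule microarray slides.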 Conditions: higher = more signal.
A short description of test [8]: FRG1 expression reporter modulators in myotubes – cell-based, C2C12 myotubes, firefly/Renilla luciferase, luminescence, FRG1 inhibition for FSHD, primary screen (AID 1084). Conditions: FRG1 promoter luciferase, higher = more signal, called active from +8 up or from −8 down.
Test [9] can be described thus: small molecules captured by biotinylated probe aFST – biochemical, small-molecule microarray, fluorescence 635/667, stem cell growth factor project, primary screen (AID 1086).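 Also: score merges 667 nm fluorescence with signal-to-noise of each printed compound spot.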 As to conditions: higher = more signal.
Test [10] can be described thus: binders of probe aHhip on microarray, primary screen, stem cell growth factor project, biochemical, small-molecule microarray, fluorescence 635/667 (AID 1087).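 Also: score merges spot fluorescence at 667nm with spot signal to noise ratio.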 As to conditions: higher = more signal.
For test [11], the system named is PRMT1 (protein arginine N-methyltransferase 1). In words: small molecules binding arginine methyltransferase PRMT1 – biochemical, small-molecule microarray, 635 nm fluorescence, primary screen (AID 1088).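 Also: binding of Prmt1 protein to compounds spotted on small-molecule microarray slides.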 Conditions: higher = more signal.
The nature of test [12]: growth effects on S. cerevisiae YJM789 – YJM789 clinical isolate, OD600, 24 h, basal, primary screen (AID 1089).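 Also: growth of clinical yeast isolate S. cerevisiae YJM 789 seeded 1000 cells per well; test concentration not given here.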 Conditions: higher = more signal, called active from +8 up or from −8 down.
Test [13] is described as follows: S. pombe growth modifiers, basal conditions – strain 972, OD600, 24 h, no modulator, primary screen (AID 1090).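 Also: basal condition with compound alone and no growth modifier present; test concentration not given here.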 As to conditions: S. pombe 972 growth, higher = more signal, called active from +8 up or from −8 down.
A short description of test [14]: budding yeast growth modifiers under rapamycin – strain BY4716, OD600, 96 h, primary screen (AID 1091). Also: test concentration not given here. Conditions: S. cerevisiae BY4716 + rapamycin, higher = more signal, called active from +8 up or from −8 down.
For test [15], the target named is Torsin-1A-interacting protein 2 (Homo sapiens) (UniProt Q8NFQ8). In words: small molecules binding lysate-expressed LULL1 – cell lysate, human LULL1 lysate, 635/667 nm fluorescence, primary screen (AID 1092).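 Also: probe is lysate of COS7 cells overexpressing human LULL1; score merges per-feature 667 nm fluorescence with signal-to-noise.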 As to conditions: small-molecule microarray, hLULL1 lysate binding, 635 nm fluorescence; higher = more signal.
Chain of Torsin-1A-interacting protein 2 (Homo sapiens) (Q8NFQ8 whole entry, looked up): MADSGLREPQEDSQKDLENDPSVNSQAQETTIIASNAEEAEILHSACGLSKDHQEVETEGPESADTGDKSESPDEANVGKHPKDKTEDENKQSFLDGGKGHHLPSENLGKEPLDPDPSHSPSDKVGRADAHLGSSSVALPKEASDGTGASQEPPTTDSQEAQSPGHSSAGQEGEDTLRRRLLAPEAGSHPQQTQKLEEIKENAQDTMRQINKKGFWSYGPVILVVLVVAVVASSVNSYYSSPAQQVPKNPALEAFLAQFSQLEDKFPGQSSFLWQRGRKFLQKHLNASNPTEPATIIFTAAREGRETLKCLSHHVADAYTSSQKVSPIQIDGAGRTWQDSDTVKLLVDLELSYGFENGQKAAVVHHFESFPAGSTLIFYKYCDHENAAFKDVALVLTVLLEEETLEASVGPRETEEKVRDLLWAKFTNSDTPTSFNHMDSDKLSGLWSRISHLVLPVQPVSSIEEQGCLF
Test [16] in a line: optical density change of DRC41 E. coli – strain DRC41, OD650, 24 h, E. coli filamentation project, primary screen (AID 1093).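 Also: MC1000 strain lacking acrAB efflux and sulA so SOS filamentation is blocked; test concentration not given here.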 As to conditions: E. coli DRC41 growth, higher = more signal, called active from +8 up or from −8 down.
Test [17] can be described thus: probe aLefty2 binding to arrayed compounds – biochemical, biotinylated probe, 635/667 nm fluorescence, primary screen (AID 1094).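 Also: score merges spot fluorescence near 667 nm with spot signal-to-noise ratio.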 Conditions: small-molecule microarray, higher = more signal.
Test [18] deals with Noggin (protein binding on small-molecule microarray). Put plainly: small molecules binding Noggin protein – biochemical, 635/667 nm fluorescence, primary screen (AID 1095).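 Also: score merges 667 nm feature fluorescence with signal to noise over triplicate slides.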 Conditions: 635 nm fluorescence, higher = more signal.
The target of test [19] is Neurogenic locus notch homolog protein 3 (Homo sapiens) (UniProt Q9UM47). Put plainly: small molecules binding NOTCH3 protein – biochemical, 635/667 nm fluorescence, primary screen (AID 1096). As to conditions: small-molecule microarray, 635 nm fluorescence, higher = more signal.
A short description of test [20]: probe aEGFR binding to arrayed compounds – biochemical, biotinylated probe, 635/667 nm fluorescence, primary screen (AID 1097).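 Also: probe is a biotinylated anti-EGFR antibody binding compounds printed on slides; score combines fluorescence near 667 nm and signal to noise of each spot.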 Conditions: small-molecule microarray, higher = more signal.

The source made the active and inactive calls.

Chain of Neurogenic locus notch homolog protein 2 (Homo sapiens) (Q04721 whole entry, looked up, canonical isoform): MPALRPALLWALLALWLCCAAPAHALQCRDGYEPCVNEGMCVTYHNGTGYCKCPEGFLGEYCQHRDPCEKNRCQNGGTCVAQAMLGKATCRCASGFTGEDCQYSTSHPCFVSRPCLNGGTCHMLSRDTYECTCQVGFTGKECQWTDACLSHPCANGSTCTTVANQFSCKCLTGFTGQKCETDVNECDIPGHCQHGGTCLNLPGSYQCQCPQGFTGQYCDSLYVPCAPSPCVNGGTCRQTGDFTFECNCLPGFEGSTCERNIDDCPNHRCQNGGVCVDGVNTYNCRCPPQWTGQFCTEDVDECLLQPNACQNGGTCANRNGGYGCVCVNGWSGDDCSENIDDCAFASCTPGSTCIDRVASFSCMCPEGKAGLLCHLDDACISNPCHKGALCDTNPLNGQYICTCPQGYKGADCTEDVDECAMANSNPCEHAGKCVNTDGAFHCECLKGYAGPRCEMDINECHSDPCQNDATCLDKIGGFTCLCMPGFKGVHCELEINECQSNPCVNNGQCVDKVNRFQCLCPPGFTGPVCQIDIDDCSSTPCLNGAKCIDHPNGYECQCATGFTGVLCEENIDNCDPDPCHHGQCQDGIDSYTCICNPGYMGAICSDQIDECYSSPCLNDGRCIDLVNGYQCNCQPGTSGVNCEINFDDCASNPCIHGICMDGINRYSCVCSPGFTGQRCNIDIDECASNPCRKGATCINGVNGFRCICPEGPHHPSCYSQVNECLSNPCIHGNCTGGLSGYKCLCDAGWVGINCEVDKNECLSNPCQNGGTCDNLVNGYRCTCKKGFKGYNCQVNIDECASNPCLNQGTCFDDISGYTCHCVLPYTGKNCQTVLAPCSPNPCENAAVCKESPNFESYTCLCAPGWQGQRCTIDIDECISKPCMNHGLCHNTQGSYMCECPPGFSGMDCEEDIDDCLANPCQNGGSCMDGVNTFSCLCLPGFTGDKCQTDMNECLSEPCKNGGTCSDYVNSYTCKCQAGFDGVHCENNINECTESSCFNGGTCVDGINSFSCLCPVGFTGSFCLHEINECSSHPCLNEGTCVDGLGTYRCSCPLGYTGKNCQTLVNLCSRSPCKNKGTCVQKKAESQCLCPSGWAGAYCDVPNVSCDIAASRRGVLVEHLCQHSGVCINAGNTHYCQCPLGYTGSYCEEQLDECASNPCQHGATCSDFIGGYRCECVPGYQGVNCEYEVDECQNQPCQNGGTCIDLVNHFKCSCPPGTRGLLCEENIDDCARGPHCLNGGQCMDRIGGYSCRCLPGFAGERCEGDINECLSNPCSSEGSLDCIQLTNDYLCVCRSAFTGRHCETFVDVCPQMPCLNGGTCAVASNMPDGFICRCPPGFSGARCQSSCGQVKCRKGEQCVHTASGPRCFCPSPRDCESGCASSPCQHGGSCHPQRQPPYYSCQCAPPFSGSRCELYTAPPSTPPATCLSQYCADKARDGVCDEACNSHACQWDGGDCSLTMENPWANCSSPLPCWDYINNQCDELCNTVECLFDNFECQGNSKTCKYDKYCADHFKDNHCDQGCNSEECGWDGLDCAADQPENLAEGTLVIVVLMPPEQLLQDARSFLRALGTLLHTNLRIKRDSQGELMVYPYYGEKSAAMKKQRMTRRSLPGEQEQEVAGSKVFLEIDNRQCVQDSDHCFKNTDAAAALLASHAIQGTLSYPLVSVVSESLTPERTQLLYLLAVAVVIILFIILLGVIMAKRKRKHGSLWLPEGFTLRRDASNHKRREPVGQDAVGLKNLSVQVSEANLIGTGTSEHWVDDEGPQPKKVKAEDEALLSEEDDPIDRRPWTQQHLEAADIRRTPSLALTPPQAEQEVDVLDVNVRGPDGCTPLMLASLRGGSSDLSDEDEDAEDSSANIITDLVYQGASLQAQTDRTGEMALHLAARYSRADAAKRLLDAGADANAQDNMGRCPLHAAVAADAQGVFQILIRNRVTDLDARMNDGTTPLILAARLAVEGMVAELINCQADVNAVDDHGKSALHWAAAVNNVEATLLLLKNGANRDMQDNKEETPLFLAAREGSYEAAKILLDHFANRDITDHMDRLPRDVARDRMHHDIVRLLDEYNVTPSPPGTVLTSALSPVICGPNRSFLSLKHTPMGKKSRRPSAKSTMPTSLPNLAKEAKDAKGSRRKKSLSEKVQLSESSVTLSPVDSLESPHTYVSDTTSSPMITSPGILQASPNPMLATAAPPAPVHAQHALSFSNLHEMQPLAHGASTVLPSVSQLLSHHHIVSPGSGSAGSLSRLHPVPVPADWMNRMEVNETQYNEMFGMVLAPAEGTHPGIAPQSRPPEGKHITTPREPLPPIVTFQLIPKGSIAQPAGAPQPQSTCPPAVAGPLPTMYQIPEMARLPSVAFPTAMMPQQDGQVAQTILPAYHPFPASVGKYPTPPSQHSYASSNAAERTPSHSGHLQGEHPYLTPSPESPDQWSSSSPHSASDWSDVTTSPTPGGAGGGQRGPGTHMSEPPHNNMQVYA

As for `CS(=O)(=O)CCOC(=O)C1=CC(c2ccc(CO)cc2)=CC(c2cccs2)N(Cc2cccc(OC(F)(F)F)c2)C=C1C(=O)OCCS(C)(=O)=O` (stereo not given), the composite z-score in test [1] is -0.398; in test [2], 0.405; in [3], 0.024; in [4], 0.708; in test [5], 1; in test [6], 1.63. Further, the composite z-score in [7] is 0.999; in [9], 1.14; in test [10], 0.0139; in [11] it was 1.34; in test [15], 3.12; in test [17], -0.0833. The composite z-score is 0.333 in [18], 0.856 in test [19] and -0.0688 in test [20]. Also, the z-score in test [8] is 0.371 (inactive); in test [12], -0.246 (inactive); in [13] it was -3.38 (inactive); in [14], 2.41 (inactive); in test [16], -0.575 (inactive).

For the compound `COC(=O)[C@@]1(Cc2ccccc2)[C@H]2c3cc(C(=O)N(C)C)n(Cc4cc(F)c(F)c(F)c4)c3C[C@H]2CN1C(=O)c1ccccc1`, the composite z-score was 0.683 in test [1]; -0.166 in test [2]; 0.117 in [3]; 1.23 in [4]; 1.68 in test [5]; 2.02 in test [6]. Further, the composite z-score in test [7] is 1.16; in [9], 0.437; in test [10], 0.776; in test [11], 0.664; in test [15], 3.22; in test [17] it was 0.461. Moreover, the composite z-score amounted to 0.137 in test [18], 1.04 in test [19] and 0.218 in test [20]. The z-score in test [8] was 1.47 (inactive); in test [12] it was 0.103 (inactive); in test [13], 1.52 (inactive); in test [14], 0.405 (inactive); in [16], -0.832 (inactive).

As for `COCCOC(=O)N1C(=O)[C@@]2(c3cc(C#CC4=CCCCC4)ccc31)[C@H](c1ccc(OCCO)cc1)N1[C@H](c3ccccc3)[C@H](c3ccccc3)OC(=O)[C@H]1[C@@H]2C(=O)Nc1nc2ccccc2s1`, the composite z-score in test [1] is -0.368; in test [2] it was 0.115; in test [3] it was -0.104; in [4], 0.854; in test [5], 1.4; in [6], 0.93. Moreover, the composite z-score in test [7] is 1.12; in test [9], 0.241; in test [10], 0.0722; in test [11], 1.55; in test [15], 3.06; in [17], -0.0242. Moreover, the composite z-score in test [18] was 0.772; in test [19], 1.08; in test [20] it was -0.0164. Besides, the z-score is 1.89 (inactive) in [8]; 1.09 (inactive) in [12]; 1.04 (inactive) in test [13]; 3.21 (inactive) in test [14]; 1.9 (inactive) in test [16].

Consider `CCOC(=O)C1=C[C@@H](C(C)(C)C)N(S(=O)(=O)c2ccc(C)cc2)[C@H]1c1ccc(Cl)c(Cl)c1`, for which the composite z-score was -0.301 in test [1]; 0.134 in test [2]; 0.12 in test [3]; 0.614 in test [4]; 1.56 in test [5]; 1.53 in test [6]. For the same compound, the composite z-score in [7] is 0.911; in [9], 0.514; in [10], -0.236; in [11], 1.46; in [15], 2.68; in test [17], 0.201. The values for the composite z-score in test [18], in [19] and in test [20] were 0.346, 1.09 and 0.239, respectively. The z-score was -0.446 (inactive) in test [8]; 0.771 (inactive) in test [12]; 1.71 (inactive) in [13]; 2.44 (inactive) in test [14]; -0.875 (inactive) in test [16].

For the compound `COCC1=C([C@H](O)CCc2ccccc2)[C@H](CO)[C@@H]2C(=O)N(Cc3ccccc3)C(=O)[C@@H]2C1`, the composite z-score was -0.286 in [1]; -0.133 in test [2]; -0.101 in [3]; 0.085 in test [4]; 0.258 in [5]; -0.295 in test [6]. The composite z-score is -0.112 in test [7]; -0.0829 in [9]; -0.249 in test [10]; -0.197 in test [11]; -0.0602 in [15]; -0.235 in [17]. Besides, the composite z-score in [18] is 0.49; in test [19], 0.248; in test [20], -0.0794. Besides, the z-score was -0.4 (inactive) in [8]; 0.226 (inactive) in test [12]; -0.819 (inactive) in test [13]; -0.177 (inactive) in test [14]; 1.38 (inactive) in test [16].
